Only some compounds are listed: those with a hit (about 0.93% of all), similar ones and a draw of the others.
CtBP-E1A blk: CtBP/E1A binding inhibition. AlphaScreen GST-E1A/His-CtBP binding, 1536-well; active compounds read low. activity change, % (concentration not given with the values). 340,000 tested, 0.49% active
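Homogeneous bead-based format: GST-tagged E1A captured on glutathione donor beads, His-tagged CtBP on nickel acceptor beads; compounds precede bead addition by 2 h at 37 °C.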
Six1-Eya2 blk: blocks human Six1 binding to Eya2. 360,000 tested, 0.56% active. activity change, % (no concentration beside the values). AlphaScreen GST-Six1/His-Eya2 binding, biochemical; active compounds read low
Target sequence (O00167 whole entry, looked up): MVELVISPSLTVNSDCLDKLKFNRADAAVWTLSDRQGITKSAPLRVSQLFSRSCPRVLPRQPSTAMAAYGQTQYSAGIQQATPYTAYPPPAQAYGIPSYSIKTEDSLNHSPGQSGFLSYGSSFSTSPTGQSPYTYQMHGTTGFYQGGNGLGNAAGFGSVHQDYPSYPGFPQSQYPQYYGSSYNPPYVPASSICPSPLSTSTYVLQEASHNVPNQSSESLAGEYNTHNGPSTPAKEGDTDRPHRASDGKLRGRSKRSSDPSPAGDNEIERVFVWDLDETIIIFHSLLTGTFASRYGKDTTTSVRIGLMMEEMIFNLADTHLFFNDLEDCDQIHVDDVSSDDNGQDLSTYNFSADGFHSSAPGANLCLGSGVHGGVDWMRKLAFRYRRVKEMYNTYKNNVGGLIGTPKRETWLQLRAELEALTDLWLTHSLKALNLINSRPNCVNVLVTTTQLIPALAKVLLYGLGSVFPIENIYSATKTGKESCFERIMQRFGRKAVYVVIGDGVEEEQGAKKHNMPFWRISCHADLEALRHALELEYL
Target sequence (Q15475 whole entry, looked up): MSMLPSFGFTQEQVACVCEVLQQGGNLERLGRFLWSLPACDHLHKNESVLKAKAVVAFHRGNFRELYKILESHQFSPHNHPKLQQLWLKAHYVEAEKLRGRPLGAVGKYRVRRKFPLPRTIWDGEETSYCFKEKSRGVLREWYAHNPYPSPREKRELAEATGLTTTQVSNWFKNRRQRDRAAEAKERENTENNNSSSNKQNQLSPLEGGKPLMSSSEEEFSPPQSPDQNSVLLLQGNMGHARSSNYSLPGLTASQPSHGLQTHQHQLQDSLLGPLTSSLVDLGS
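AlphaScreen with GST-Six1 and His-Eya2 (5X mix: 250 nM and 500 nM), glutathione donor and nickel acceptor beads; buffer 50 mM Tris pH 8.0, 300 mM NaCl, 1 mM TCEP; 1 h at 37 C in the dark.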
MBNL1-CUG inh: blocks human MBNL1 binding to CUG repeat RNA | Q9NR56 | TR-FRET MBNL1-His/biotin-(CUG)12 binding, 665/545 ratio | Potency, µM (titrated, usually from 57.5 µM), for inactives: at the highest dose activity change, negative = inhibition, hits mostly inhibitors | 280,000 tested, 0.036% active | AID 2675; active means well fitted inhibition curve with a large enough effect in the signal ratio, with a control signal flat, not every such curve was filed as active; inconclusive means small, poorly fitted or top-dose-only effect, or effect the other way, or a change in a side signal; inactive means no such curve, though single readings can be large or run the other way; the % refers to the signal ratio; further: potency means the concentration at half of the fitted maximal effect
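MBNL1-His + Biotin-(CUG)12, cpd titration 92 nM–58 uM; Tb anti-His Ab 0.055 ng/ul, SA-XL665 5 nM (final); 60 min RT; ratiometric 665/545 nm, Ex 340 nm; normalized to buffer and full-complex controls.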
PKM2 act: increases activity of human pyruvate kinase M2 | P14618 | purified PKM2, Kinase-Glo ATP luminescence, activation; response scale: 0% is enzyme alone, no compound | Potency, µM (top dose mostly 57.5 µM), without a hit: at the top dose activation, most hits filed as activators | 260,000 tested, 0.34% active | AID 1631; active means well fitted activation curve with a large enough effect; inconclusive means small, poorly fitted or top-dose-only effect; inactive means no such curve, though single readings can be large or run the other way; further: potency means the concentration at half of the fitted maximal effect; nearly all actives have a fitted effect of over 55% in size
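ATP formation by purified human PK-M2, quantified via coupled luciferase luminescence after 1 h at room temperature with 0.1 mM ADP and 0.5 mM PEP final.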
* hit, by the source's call; ? = inconclusive; . = no result shown; [ ] = remark or other dose. Unless noted, no stated cut-off is given here; in the data, active means activity change below about -65%; inconclusive means mostly about -30% to -63%; inactive means weaker than that. On the % scale 0 is the no-effect control and ±100 the full control effect.

SMILES | CtBP-E1A blk | Six1-Eya2 blk | MBNL1-CUG inh | PKM2 act
Cc1ccc(NS(=O)(=O)c2ccc3c(c2)n(C)c(=O)n3C)cc1C | -1.9 | -26.6 | -13.1% | 1.58µM*
COc1ccc(C(=O)/C=C/C(=O)N(CC(=O)NCCC(C)C)Cc2cccs2)c(O)c1 | . | 4.4 | -13.9% | 22.4µM*
CCn1cc(S(=O)(=O)c2ccc(C)cc2)[nH]c1=O | 0.3 | 1.5 | -2.0% | 15.2%
N#CC1=C(N)Oc2cc(O)ccc2C1c1ccncc1 (configuration not stated) | -6.3 | -1.1 | ? | 20µM*
O=S(=O)(c1ccccc1)c1ccc(NCc2ccco2)cc1 | 16.0 | 0.8 | 0.5% | 31.6µM*
N#Cc1ccc2c(c1)C[C@]1(CCCCN3C(=O)c4ccccc4C3=O)OC3=C(C(=O)OC4(CCCCC4)C3)C2O1 | . | . | 2.9%[11.5 µM] | 12.2%[11.5 µM]
O=C1c2ccccc2-c2onc3ccc(N4CCCC4)c1c23 | ? | -67.6* | . | 1.2%
CN(C)c1ccc(-c2csc(C(O)c3ccc(F)c(F)c3)n2)cc1 (configuration not stated) | ? | -16.5 | . | .
CN(C)CCNC(=O)c1cccc(-c2cc(NC=O)c3ncc(-c4cccc(C(F)(F)F)c4)n3c2)c1 | -4.8 | -11.3 | . | .
CC(=O)NC(c1ccccc1)c1cc(Cl)c2cccnc2c1O (configuration not stated) | -90.6* | -86.6* | 12.5% | 2.2%[11.5 µM]
COc1ccc(C(=O)N(Cc2ccco2)Cc2cccs2)c(O)c1 | -8.3 | -2.5 | ? | 3.8%
CCOC(=O)[C@]12CCCC=C1N(Cc1ccc3c(c1)OCO3)C(=O)[C@H](CC(=O)NCC13CC4CC(CC(C4)C1)C3)C2 | -0.3 | -13.8 | . | .
COc1ccc(C2=Nn3c(nnc3-c3cccnc3)SC2)cc1OC | -76.7* | -69.0* | -7.7% | -1.9%
Cc1ccc(S(=O)(=O)N2CCOCC2)cc1NC(=O)CNCc1ccccc1Cl | 1.2 | 12.1 | . | .
CCc1cc(=O)[nH]c(-n2[nH]c(-c3ccccc3)cc2=O)n1 | -9.8 | -6.8 | 5.5% | ?
O=C1CC(c2ccco2)CC2=C1C(c1ccccc1)n1nc(C(F)(F)F)nc1N2 (configuration not stated) | -4.8 | -2.9 | 1.8% | 4.47µM*
O=c1nc2c(O)cccn2c2c1c(=O)[nH]c1ccccc12 | 4.0 | -83.0* | ? | 22.9%
O=C(NCc1cc(Br)cc(Br)c1OC(=O)c1ccccc1[N+](=O)[O-])c1ccccc1 | ? | -72.0* | -4.5% | 2.0%
COC(=O)CC1c2ccccc2C(Cc2ccc3c(c2)OCO3)=C(C)N1C(=O)OC (configuration not stated) | . | . | . | -15.6%[11.5 µM]
CC(C)(C)n1nnnc1C(CCc1ccccc1)N1CCN(C/C=C/c2ccccc2)CC1 (configuration not stated) | -16.1 | -15.2 | . | .
COc1cccc(/C=N/NC(=O)c2ccc(=O)n(C)c2)c1O | -87.4* | -88.2* | . | -0.1%
COc1ccc(OC)c(/C=N/NC(=O)c2ccc(=O)[nH]n2)c1 | . | -1.1 | ? | 0.0%
CCc1nc2c(OCCC3CCCCC3)cccn2c1N(C)C(=O)c1cccs1 | -25.1 | -15.7 | . | .
Nc1nc2c(ncn2-c2ccccc2)c(=O)[nH]1 | -73.3* | ? | . | .
CCc1nc2ccc(C(=O)NCCN3CCNC3=O)cn2c1N(C)CCC(C)C | -0.3 | 0.1 | . | .
SMILES | CtBP-E1A blk | Six1-Eya2 blk | MBNL1-CUG inh | PKM2 act
COc1ccc(NC(=O)c2cccc(N3C(=O)c4ccc(C(=O)Nc5ccc(OC)c(O)c5)cc4C3=O)c2)cc1O | -65.8* | ? | -5.9% | -6.3%
Cc1noc(C)c1S(=O)(=O)N1CCc2nc(-c3ccccc3)c3c(c2C1)CO[C@@H](C)C3 | . | . | . | -12.8%[11.5 µM]
Nc1ccc(C(=O)Oc2ccc([N+](=O)[O-])cc2)c(O)c1 | . | . | ? | 3.8%
Oc1c(Cl)cc(CN2CCOCC2)c2cccnc12 | . | -89.5* | . | .
O=C(CN1CC(=O)Oc2ccccc21)OCC(=O)c1cccc(Br)c1 | ? | -82.5* | 11.7% | 1.4%
O=C(c1ccc(S(=O)(=O)NCc2ccco2)cc1)N1CCN(Cc2ccccc2)CC1 | 0.0 | -13.6 | 0.4% | 7.94µM*
Brc1ccc(/C=N/Nc2nc3ccccc3o2)cc1 | -12.8 | -8.1 | 5.0% | .
COc1cc([N+](=O)[O-])cc(/C=N/NC(=O)Cn2nccc2C)c1O | -93.9* | -88.5* | ? | 0.4%
Cc1ccc(S(=O)(=O)N2CCCN(S(=O)(=O)c3ccc(C)c(C)c3)CC2)cc1C | -15.3 | 0.9 | 2.1% | 2.24µM*
Cc1cc2c(cc1C)-n1nnnc1C(N1CCN(c3ccccc3F)CC1)C(=O)N2 (configuration not stated) | -1.5 | -9.4 | . | .
COc1ccc(NC(=O)CSc2n[nH]c(-c3ccccn3)n2)cc1 | -79.2* | -92.4* | -1.9% | .
O=C(CSc1ccc(-c2ccccn2)nn1)N1CCCc2ccccc21 | -66.2* | -80.4* | 3.0% | -1.3%
NC(Cc1ccc(F)cc1)c1csc(Nc2cc(Oc3ccccc3)ncn2)n1 (configuration not stated) | -25.8 | -18.5 | . | .
Cc1ccc(S(=O)(=O)N2CCN(C(=O)CCn3nc(C)c(C)c3C)CC2)cc1 | -13.7 | 1.0 | -0.1% | 14.1µM*
Cc1c(CCC(=O)O)c(=O)oc2cc3occ(-c4ccc(Cl)cc4)c3cc12 | -71.0* | ? | -4.3% | .
O=C(O)c1ccc2c(c1)[C@@H]1C=CC[C@@H]1[C@H](c1ccccn1)N2 | -15.9 | -77.2* | . | .
NC(=O)c1cc2nc(-c3ccco3)cc(C(F)(F)F)n2n1 | -80.1* | -72.1* | 39.9% | -4.0%
CCCN1C(=O)/C(=C/c2ccc(C)o2)NC1=S | . | . | 8.8% | 25.1µM*
COc1ccc(CN2CCC2(C)C(=O)NCc2ccc3c(c2)OCO3)c2ccccc12 (configuration not stated) | -6.9 | -15.2 | . | .
CCC(=O)NC(c1cccs1)c1cc(Cl)c2cccnc2c1O (configuration not stated) | . | -89.2* | -15.6% | 0.4%
O=C(CN1CCOCC1)Nc1ncc(Cc2ccccc2Cl)s1 | 7.7 | -1.6 | -2.6% | -24.3%
O=C(Cc1ccccc1)NC1CCN(S(=O)(=O)c2ccc(C(=O)O)cc2)CC1 | 1.6 | 0.6 | -8.8% | 0.1%
CCCCS(=O)(=O)N1C2=NC(C(=O)OC)=C(C(=O)OC)[C@@H]3N(C)c4ccccc4[C@]23C[C@H]1C(=O)OC | . | . | . | -6.6%[11.5 µM]
COc1ccccc1S(=O)(=O)N1CCN(S(=O)(=O)c2cccs2)CC1 | . | -13.8 | . | .
CN(C)C(=O)c1cccc(-c2cnc3c(NC=O)cc(-c4ccc(N(C)C)cc4)cn23)c1 | -25.7 | -20.1 | . | .
COC(=O)C1=C(C(=O)OC)[C@@H]2N(C)c3ccc(OC)cc3[C@@]23C[C@@H](C(=O)OC)N(S(=O)(=O)c2cccs2)C3=N1 | . | . | . | -14.0%[11.5 µM]

Source: PubChem BioAssay
